Screens as filed in PubChem BioAssay.
The entries come from a sample that favours hits as a whole.
CHX counter = affects cycloheximide protein synthesis inhibition readout, counter-screen; max response, %; cell reporter, cycloheximide protein synthesis inhibition counterscreen; 300,000 compounds, 12% hits; in the data active = max response mostly above about 13%, no sharp cut-off; inactive = mostly below about 14%; also: read at 38.3 µM for the half of the compounds with a filed dose; 0% is about no effect
Sm TGR block = blocks Schistosoma mansoni thioredoxin glutathione reductase | Q962Y6 | purified TGR, DTNB reduction, TNB absorbance 405 nm | Potency, µM (highest dose often 114 µM), inactives show top-dose activity change, negative = inhibition, usual class: inhibitors | 360,000 compounds, 3% hits; also: potency is read from the fitted curve at half-maximal effect; % is scaled to controls: 0 for no effect and ±100 for the full control effect; nearly all actives have a fitted effect of over 60% in size
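TGR 20 nM + NADPH 100 uM (dispensed conc.), cpd preinc 15 min RT; start with NADPH (500 uM addition) then DTNB (15 mM addition). Kinetic TNB absorbance, 405 nm filter. Four-parameter Hill fit across titration.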
Tb PYK inh = blocks Trypanosoma brucei pyruvate kinase. TbPYK enzyme, Kinase-Glo Plus ATP luminescence, 45 min. AID 624173. 410,000 compounds, 0.12% hits. Potency, µM (doses to about 76.8 µM), without a hit: at the top dose activity, negative = inhibition, most hits filed as inhibitors; also: potency is read from the fitted curve at half-maximal effect; % is scaled to controls: 0 for no effect and ±100 for the full control effect; nearly all actives have a fitted effect of over 50% in size
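ADP (130 uM final) triggers the TbPYK reaction after compound addition; incubation is 45 min at room temperature. Kinase-Glo Plus is then added and luminescence imaged. Normalized data are fitted to concentration-effect curves.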
LmPK inhibitor = blocks Leishmania mexicana pyruvate kinase activity; Q27686; purified LmPK, Kinase-Glo ATP luminescence, 1 h; Potency, µM (top dose mostly 57.5 µM), for inactives: top-dose activity change, negative = inhibition, actives largely listed as inhibitors; 290,000 compounds, 0.37% hits; AID 1721; also: potency is read from the fitted curve at half-maximal effect; % is scaled to controls: 0 for no effect and ±100 for the full control effect
Target sequence (Q27686 whole entry, looked up): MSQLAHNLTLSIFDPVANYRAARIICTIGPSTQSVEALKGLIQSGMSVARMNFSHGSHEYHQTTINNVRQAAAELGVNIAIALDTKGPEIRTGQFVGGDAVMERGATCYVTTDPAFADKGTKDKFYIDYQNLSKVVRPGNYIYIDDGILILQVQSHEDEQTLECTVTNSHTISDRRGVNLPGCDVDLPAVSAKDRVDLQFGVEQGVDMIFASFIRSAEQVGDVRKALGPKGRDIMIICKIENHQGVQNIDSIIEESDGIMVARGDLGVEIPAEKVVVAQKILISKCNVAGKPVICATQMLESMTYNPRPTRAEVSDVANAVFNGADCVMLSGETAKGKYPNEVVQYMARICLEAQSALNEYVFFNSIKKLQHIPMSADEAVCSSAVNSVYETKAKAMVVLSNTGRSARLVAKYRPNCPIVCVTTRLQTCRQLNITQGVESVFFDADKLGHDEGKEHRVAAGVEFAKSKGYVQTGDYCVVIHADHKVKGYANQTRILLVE
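0.1 nM LmPK, 0.5 mM PEP, 0.1 mM ADP; 50 mM imidazole pH 7.2, 7 mM MgCl2, 50 mM KCl; 1 h RT. Kinase-Glo luminescence readout, normalized to no-enzyme (full inhibition) and uninhibited wells.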
Shiga toxin inh = blocks Shiga toxin action in Vero cells; Vero cells, Shiga toxin protein synthesis inhibition reporter; inhibition, % at 38.7 µM; 290,000 compounds, 9.2% hits; AID 2315; in the data active = inhibition mostly above about 28%, no sharp cut-off; inactive = mostly below about 43%; also: 0% is about no effect
Giardia FBPA inh = blocks Giardia fructose-bisphosphate aldolase activity. Potency, µM (doses to about 59.6 µM), for inactives: top-dose activity, negative = inhibition, most hits filed as inhibitors. 290,000 compounds, 0.71% hits. A8B2U2. purified Giardia FBPA; also: potency is read from the fitted curve at half-maximal effect; % is scaled to controls: 0 for no effect and ±100 for the full control effect; nearly all actives have a fitted effect of over 55% in size
Target sequence (A8B2U2 whole entry, looked up): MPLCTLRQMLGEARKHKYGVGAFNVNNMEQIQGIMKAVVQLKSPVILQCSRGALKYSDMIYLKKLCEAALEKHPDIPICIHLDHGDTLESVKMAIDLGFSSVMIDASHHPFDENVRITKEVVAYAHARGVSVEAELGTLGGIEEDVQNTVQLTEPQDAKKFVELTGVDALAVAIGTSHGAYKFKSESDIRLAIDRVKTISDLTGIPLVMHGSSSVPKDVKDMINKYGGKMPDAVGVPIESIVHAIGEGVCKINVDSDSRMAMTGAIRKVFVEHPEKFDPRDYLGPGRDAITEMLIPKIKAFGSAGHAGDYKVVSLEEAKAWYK
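40 nM FBPA preincubated 10 min at RT with compound (up to 57.5 uM final), then substrate plus GAPDH/TPI/NAD/arsenate coupling and diaphorase/resazurin added. Fluorescence read after 20 min at RT, 525/598 nm.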
* = called active by the depositor; ? = inconclusive; nt = no result shown; + = active, no number; [ ] = remark or other dose. Unless noted, calls follow the shape of the dose curve; as a rule, active = well fitted curve in the direction sought with a large enough effect; inconclusive = small, poorly fitted or top-dose-only effect, or another doubt; inactive = no such curve, though single readings can be large; an effect the other way counts as inactive or inconclusive.

SMILES | CHX counter | Sm TGR block | Tb PYK inh | LmPK inhibitor | Shiga toxin inh | Giardia FBPA inh
O=Cc1ccc(-c2ccccc2OC(F)(F)F)o1 | -2.1 | -22.0% | -0.4% | 1.7% | -9.2 | -0.7%
O=C(Nc1ccc2c(c1)nc1n2CCSC1)c1ccco1 | 12.5 | 14.1µM* | -4.9% | -28.3% | 34.2 | -21.5%
CCC[C@@H]1CC(C(=O)NC(C2O[C@H](SC)C(OP(=O)(O)O)[C@H](O)[C@H]2O)[C@H](C)Cl)N(C)C1 (stereo not given in full) | -2.9 | nt | 4.0% | nt | -9.4 | 4.5%
Cc1ccccc1NC(=O)CN1CCN(C(=O)c2ccco2)CC1 | 1.1 | -5.9% | -6.4% | -3.5% | -10.0 | nt
CC(C)(C(=O)N1CCC1(C)C(=O)NS(=O)(=O)c1cccc(C#N)c1)c1ccccc1 (stereo not given) | nt | nt | -3.9% | nt | nt | nt
Cc1cc(C=C2C(=O)N(C)C(=S)N(C)C2=O)c(C)n1C1CCCCC1 | -2.5 | ? | -20.4% | 4.6% | -7.6 | -0.9%
O=C(Nc1cccc(C(F)(F)F)c1)c1cccnc1 | 0.7 | 0.0% | 2.7% | 4.8% | -6.3 | -10.1%
O=[N+]([O-])c1ccc2nc(/C=C/c3ccc(Cl)cc3)[nH]c2c1 | 60.0* | -7.3% | -1.9% | 4.4% | 153.2* | ?
COc1ccccc1N1CCN(CC(O)c2ccccc2)CC1 (stereo not given) | 10.4 | -0.1% | -3.5% | 1.4% | 3.9 | -4.6%
CC(NC(=O)Cn1ncc(Cl)c(Cl)c1=O)C12CC3CC(CC(C3)C1)C2 (stereo not given) | -8.5 | 39.8µM* | -2.7% | -2.2% | -21.2 | 1.1%
Cc1ccccc1CSc1ncc(C#N)c(N)n1 | 9.7 | -23.9% | 5.1% | 2.4% | 63.1 | 3.1%
CCCc1cc(C(=O)N2CCCC(Cc3cccc(Cl)c3)(C(=O)OCC)C2)n(C)n1 (stereo not given) | 17.9 | 0.9% | -2.4% | 8.9% | 65.0* | 11.3%
CC(C)CC(=O)Nc1nnc(S(=O)(=O)N(C)Cc2ccco2)s1 | 8.2 | 8.91µM* | 0.2% | -4.4% | -4.7 | nt
CC(C)CC(=O)NC(=S)Nc1ccc(NC(=O)c2ccco2)cc1 | 1.3 | ? | -4.8% | -1.2% | 1.7 | -4.4%
Cc1cccc(OCCn2c(=S)[nH]c3ccccc32)c1 | 13.4* | -1.0% | ? | -3.3% | 18.9 | -2.1%
O=C(NCCN1CCOCC1)c1cc(-c2ccc(Cl)c(Cl)c2)on1 | -4.2 | -6.3% | -4.6% | 1.9% | -7.2 | 0.4%
CCCCSCCCNC(=O)c1cn(CC)c2ccc(S(=O)(=O)N(C)C3CCCCC3)cc2c1=O | nt | -0.8% | -10.8% | nt | nt | nt
Cc1cccc(N=C2NC(=O)/C(=C\c3cccs3)S2)c1 | 33.7* | -7.4% | -4.7% | -1.8% | 67.5* | 1.1%
Cc1cc(Br)ccc1NCc1ccccn1 | 30.8* | -3.0% | -1.4% | 5.4% | 67.3* | ?
CC1=C(C(=O)N2CCOCC2)CC(CC(=O)NCc2cccc3ccccc23)C(=O)N1Cc1ccccc1 (stereo not given) | nt | nt | -7.6% | nt | nt | nt
O=C(COC(=O)COc1ccc(Cl)cc1Br)NCc1cccs1 | 1.6 | 14.2% | 4.8% | 10.4% | -16.6 | -0.5%
Cc1ccc2c(CC(=O)Nc3cc(C(F)(F)F)ccc3Cl)coc2c1C | nt | 12.0% | -6.2% | nt | nt | nt
O=C(N/N=C\c1ccc2c(c1)OCO2)c1cncc(Br)c1 | 23.1* | -11.3% | 0.0% | -2.7% | 60.3* | -6.6%
O=C(COC(=O)c1ccccc1C(=O)c1ccccc1)Nc1ccc(SC(F)F)cc1 | 20.1* | -7.9% | -2.0% | -2.0% | -2.3 | -4.5%
C/C(CC(=O)Nc1ccc(N(C)C)cc1)=N\NC(=O)Cc1csc(N)n1 | 19.5* | -4.4% | -11.5% | -1.6% | 47.8* | ?
SMILES | CHX counter | Sm TGR block | Tb PYK inh | LmPK inhibitor | Shiga toxin inh | Giardia FBPA inh
Nc1nccc(-c2cc(-c3ccc(Cl)cc3Cl)no2)n1 | 41.9* | -6.0% | -5.6% | -21.3% | 54.3* | 6.0%
NCCNc1cccc2ccccc12 | nt | nt | 1.0% | nt | nt | nt
CC(C)(C)c1ccc(S(=O)(=O)N2CCN(Cc3cc4c(cc3O)OCO4)CC2)cc1 | nt | 2.82µM* | 6.3% | nt | nt | nt
CCSc1nsc(NC(=O)Nc2cccc(F)c2)n1 | 38.8* | 0.9% | 4.0% | 4.3% | nt | 2.4%
CCOc1ccc(S(=O)(=O)N2CCC(C(=O)OC(C)C(=O)NC3CCCCC3C)CC2)cc1 (stereo not given) | nt | 4.0% | 4.5% | nt | nt | nt
Cc1cccnc1NC(=O)c1ccc(OCC2CCCO2)cc1 (stereo not given) | nt | -6.5% | 3.6% | nt | nt | nt
O=c1c(C(c2ccc(Br)cc2)c2c(O)nc3n(c2=O)CCS3)c(O)nc2n1CCS2 | -2.4 | ? | -4.4% | 4.1% | -3.1 | 2.6%
CCC(=O)c1ccc(OC(=O)Cc2ccc(OC)cc2)cc1 | -1.9 | 8.1% | -3.4% | 0.2% | -9.9 | 2.1%
COc1cc(OC)cc(C(=O)O/N=C(\N)c2ccncc2)c1 | 5.4 | 10.7% | -13.1% | -0.8% | 26.3 | 6.1%
Cc1csc(SC(C)C(=O)NCc2ccc3c(c2)OCO3)n1 (stereo not given) | 10.8 | -6.2% | 4.5% | -3.0% | 44.3 | 2.9%
CC(=O)c1cccc(OC(=O)c2cc(S(=O)(=O)N3CCOCC3)ccc2N2CCCC2)c1 | nt | -0.7% | 2.0% | nt | nt | nt
Nc1ccc(Cl)c(NC(=O)c2cccs2)c1 | 16.4* | -6.3% | -9.3% | -3.0% | + | -28.6%
Nc1ccc(Br)c2c1C(=O)c1ccccc1C2=O | 28.4* | 12.6µM* | 2.8% | -3.7% | 20.3 | -15.2%
CCOc1ccc(/C=C/c2nc(C#N)c(Nc3ccc(OCC)cc3)o2)cc1 | nt | -2.9% | 4.2% | nt | nt | nt
C=CC1=C2C=C(C3CC3)N(CCCOC(C)C)C=C2C(=O)C(C)(OC(=O)c2ccco2)C1=O (stereo not given) | nt | nt | nt | -2.1%[11.5 µM] | nt | ?
COc1ccc(C(=O)Nc2ccccc2C(=O)NCC2CCCO2)cc1 (stereo not given) | -1.9 | -10.8% | -1.4% | -11.5% | -3.0 | -12.4%
C/C(Cn1cnc([N+](=O)[O-])n1)=N\NC(=O)c1ccccc1 | 30.1* | 3.4% | 1.2% | -5.8% | 57.1* | -16.0%
Cc1cc(OCC(=O)O/N=C(\N)c2ccccc2)ccc1Br | 33.2* | 1.7% | -0.3% | 3.2% | + | -6.5%
Cc1nn(-c2cccc(Cl)c2)c2nc(-c3cccnc3)cc(C(F)(F)F)c12 | nt | 9.1% | 0.1% | nt | nt | nt
O=C(Nc1nnc(-c2ccccc2Cl)o1)c1nc2ccccc2s1 | 14.1* | -10.0% | 0.6% | 0.8% | 22.5* | ?
O=C1C2C3CCCC3=C3CCCC3C2C(=O)N1c1ccccc1Cl (stereo not given) | 6.8 | nt | nt | nt | 2.4 | nt
CC1CCN(CC(=O)N2CCc3ccccc32)CC1 | 16.9* | 3.4% | 0.0% | 8.1% | 25.1 | nt
Cc1cccc(CNC(=O)CCCN2C(=O)c3cccnc3Oc3ccccc32)c1 | nt | 2.4% | -0.2%[15.4 µM] | nt | nt | nt
O=C(N/N=C/c1cccc([N+](=O)[O-])c1)c1c[nH]c2ccccc12 | 34.4* | 1.9% | 4.6% | 1.0% | 79.2* | -14.0%
O=C(NNC(=O)C1C2CCC(C2)C1C(=O)O)c1ccc(Br)o1 (stereo not given) | 42.0* | 4.6% | nt | 1.7% | 76.4* | 3.6%
